CYP2C9 act: human CYP2C9 activators, primary screen, biochemical, luminescence. Cytochrome P450 2C9 (Homo sapiens), P11712. recombinant CYP2C9, luciferin-H conversion; hits give high values; factor 1 = untreated enzyme, 0 = blocked. activation factor at 5 µM. 96,000 compounds, 1.4% hits;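 active means activation factor of 2 or more for CYP2C9 at a 5 µM dose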;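 further: 0 = sulfaphenazole-blocked wells and 1 = vehicle-only wells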
Target sequence (P11712 whole entry, looked up): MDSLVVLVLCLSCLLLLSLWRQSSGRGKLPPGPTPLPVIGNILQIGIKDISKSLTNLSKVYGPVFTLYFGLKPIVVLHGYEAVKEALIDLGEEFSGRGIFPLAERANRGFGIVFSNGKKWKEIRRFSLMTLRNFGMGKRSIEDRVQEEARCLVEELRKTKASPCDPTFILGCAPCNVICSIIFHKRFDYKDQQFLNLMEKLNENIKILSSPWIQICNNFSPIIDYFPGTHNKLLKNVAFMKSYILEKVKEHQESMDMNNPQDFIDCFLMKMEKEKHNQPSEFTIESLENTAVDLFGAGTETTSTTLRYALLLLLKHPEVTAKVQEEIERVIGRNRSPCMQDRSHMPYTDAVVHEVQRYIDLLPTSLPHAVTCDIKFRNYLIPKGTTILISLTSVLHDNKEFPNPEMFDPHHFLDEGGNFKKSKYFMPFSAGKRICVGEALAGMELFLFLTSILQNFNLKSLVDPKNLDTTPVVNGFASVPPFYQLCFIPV
Mac1 fbg enh: enhancers of CD11b/CD18 adhesion to fibrinogen, primary screen, K562 cells, luminescence; ATPlite luminescence; activation, % at 10 µM; AID 1499, 2009; Integrin beta-2 (Homo sapiens) + Integrin alpha-M (Homo sapiens), P05107+P11215; 93,000 compounds, 0.07% hits;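 active means 10 µM primary screen giving 50% or more activity, confirmed by 40% or more on retest at that dose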
CD11b adhes inh: inhibitors of CD11b/CD18 adhesion to fibrinogen, primary screen, K562 cells, luminescence; inhibition, % at 10 µM; ATPlite luminescence; Mn2+ added to activate the integrin; Integrin beta-2 (Homo sapiens) + Integrin alpha-M (Homo sapiens), P05107+P11215; 93,000 compounds, 0.54% hits;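 active means primary inhibition of 50% or more at 10 µM, then 40% or more on retest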
CYP2C19 activ: human CYP2C19 activators, primary screen, biochemical, luminescence. recombinant CYP2C19, luciferin-H EGE luminescence; hits give high values; 0 = fully inhibited enzyme, 1 = untreated enzyme. 96,000 tested, under 10 active. Cytochrome P450 2C19 (Homo sapiens), P33261. activation factor at 5 µM;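 active means activation factor of at least 2 at 5 µM in the primary screen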;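 further: 0 = wells with 2.5 mM tranylcypromine and 1 = vehicle-only wells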
CYP2C19 inh: blockers of cytochrome P450 2C19 activity – biochemical, luminescence, ADME assay, primary screen. P33261. CYP2C19 Supersomes, luciferin-H EGE luminescence, 30 min. inhibition, % at 5 µM. 96,000 compounds, 21% hits. AID 778, 2007;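 active means CYP2C19 inhibition above a set limit at 5 µM in the primary screen, cut at about 50% in these data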;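 further: plate controls were negative control wells for no effect and 2.5 mM tranylcypromine positive control for full effect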
CYP2C9 inh: blockers of cytochrome P450 2C9 activity – biochemical, luminescence, ADME assay, primary screen; P11712; CYP2C9 Supersomes, luciferin-H conversion; inhibition, % at 5 µM; 96,000 compounds, 20% hits; AID 777, 2007;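 active means blocking of liver enzyme CYP2C9 beyond about 50% at 5 µM, limit read from the data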
Numbers without * were called inactive; . = no result given. An excerpt weighted towards active compounds, which were near 28% of everything screened.

SMILES | CYP2C9 act | Mac1 fbg enh | CD11b adhes inh | CYP2C19 activ | CYP2C19 inh | CYP2C9 inh
CCn1c(SCc2cccnc2)nc2c1c(=O)n(C)c(=O)n2C | 0.9 | 2 | 10 | 0.8 | 16 | 12
COc1cccc(-c2nc(-c3ccccn3)no2)c1OC | 0.6 | -1 | -37 | 0.1 | 90* | 38
O=C(/C=C/c1ccccc1)NCCSc1ccc(Cl)cc1 | 1.5 | . | . | 0.9 | 15 | -53
O=C(CSc1nc2cc(Cl)ccc2s1)c1cc2ccccc2o1 | 0.9 | -2 | 19 | 1.1 | -7 | 6
COC(=O)C1C(c2ccccc2)C(C(=O)N2CCOCC2)C1c1ccccc1 (stereo unspecified) | 0.8 | -3 | -17 | 0.2 | 84* | 22
O=C(Nc1ccc2c(c1)Cc1ccccc1-2)c1ccco1 | 0.9 | 0 | -13 | 0.9 | 10 | 9
COc1ccc(NC(=S)NC(NC(=O)c2ccccc2Cl)C(Cl)(Cl)Cl)c([N+](=O)[O-])c1 (stereo unspecified) | 0.3 | 6 | 14 | 0.8 | 24 | 74*
CCC(C)NC(=O)C1CCC(=O)N(c2ccc3c(c2)OCO3)C1c1ccc(OC)cc1 (stereo unspecified) | 0.7 | 4 | -16 | 0.6 | 39 | 26
Cc1cccc(NC(=O)c2cc(S(=O)(=O)NCc3ccco3)ccc2F)c1C | 0.9 | 1 | 0 | 0.8 | 20 | 13
Cc1cc(CSc2ccccc2)ccc1NC(=O)COc1ccccc1C | . | 0 | -19 | . | . | .
O=C(NCc1ccco1)c1sc(=S)n2c1[nH]c(=O)c1ccccc12 | 0 | -10 | 96* | 0.7 | 29 | 99*
COC(=O)c1ccccc1S(=O)(=O)Nc1ccc2cn[nH]c2c1 | 0.2 | 1 | -17 | 0.1 | 89* | 80*
CCOC(=O)Cc1csc(NS(=O)(=O)Cc2ccccc2)n1 | 0.2 | 0 | 15 | 1 | 1 | 77*
Cc1ccc(CNC(=O)c2ccc(Cl)cc2[N+](=O)[O-])cc1 | 1.4 | . | . | 0.8 | 18 | -44
O=c1c(Cc2ccc(F)cc2)c(O)ccn1Cc1cccc(Cl)c1 | 0.8 | 7 | -22 | 0.8 | 21 | 16
CCOC(=O)N1CCC(N(C(=O)Nc2ccc(Cl)c(Cl)c2)C(C)CC)CC1 (stereo unspecified) | 0.2 | . | . | 0.1 | 89* | 84*
CCOC(=O)Cn1c(-c2ccccc2)nc2ccccc2c1=O | 0.8 | -1 | -13 | 0.9 | 6 | 24
COc1cc2nc(SCc3ccc(Cl)cc3Cl)n(Cc3cccs3)c(=N)c2cc1OC | 0.3 | . | . | 0.7 | 26 | 74*
N#Cc1nc(COc2ccc(Br)cc2)oc1N1CCCCCC1 | 0.6 | 1 | -2 | 0.8 | 21 | 42
COc1ccc(CNC(=O)c2cnc3cc(C)ccn3c2=O)cc1 | 0.8 | 7 | -8 | 0.4 | 62* | 20
Cc1cc(C(=O)CSc2nnnn2C)c(C)n1CCc1ccc(Cl)cc1 | 0.9 | -4 | 1 | 0.8 | 22 | 9
CC(=O)C1=C(O)CCC1=N | 1 | -4 | -2 | 1 | 0 | 2
CC1(C)CC(=O)C2=C(C1)N(c1ccccc1)C(N)=C(C#N)C2c1ccsc1 (stereo unspecified) | 0.2 | 7 | -50 | 0.3 | 68* | 75*
COc1ccc(C)cc1NS(=O)(=O)c1cccc2nonc12 | 0.9 | -1 | 3 | 0.1 | 92* | 15
CS(=O)(=O)N1CCc2cc(S(=O)(=O)Nc3ccc4oc5c(c4c3)CCCC5)ccc21 | 0.1 | -6 | 79 | 0 | 96* | 93*
SMILES | CYP2C9 act | Mac1 fbg enh | CD11b adhes inh | CYP2C19 activ | CYP2C19 inh | CYP2C9 inh
CCC(=O)Nc1ccccc1C(=O)NC1CCCCC1 | 1.6 | -5 | -32 | 0.7 | 32 | -60
COc1ccc(-c2cc(C(F)(F)F)nc(SCC(=O)Nc3sc4c(c3C#N)CCC4)n2)cc1 | 0.3 | 4 | 3 | 0.7 | 28 | 68*
CCC(C(=O)c1ccccc1)N(C(=O)c1ccccc1Cl)N1C(=O)C2C3C=CC(C3)C2C1=O (stereo unspecified) | 1 | . | . | 0.5 | 48 | 5
COc1ccc(/C=C(/C#N)C(=O)Nc2cccc(C)c2C)cc1C(=O)O | 0.8 | 1 | -4 | 0.4 | 58* | 16
Cc1ccc(Oc2ccc(-c3nc(N)nc(N)n3)cc2)cc1C | 1 | -2 | 4 | 0.9 | 7 | 3
CNc1cccccc1=S | 0.9 | -3 | -11 | 1 | 0 | 11
Cc1ccn2c(C(=O)N/N=C/c3ccc(CNC(=O)C(=O)Nc4ccc(C)c(C)c4)o3)c(C)nc2c1 | . | 46 | 14 | . | . | .
N#CC(/C(=N/S(=O)(=O)c1cccs1)c1ccccc1)c1nc2ccccc2[nH]1 (stereo unspecified) | 0.1 | -1 | -26 | 0.8 | 17 | 95*
c1ccn(-c2ncnc3sc4c(c23)CCCC4)c1 | 0.7 | 0 | 0 | 0 | 96* | 34
CCC(CC)C(=O)NCc1ccccc1Cl | 0.3 | -1 | -5 | 0.5 | 45 | 67*
Cc1cccc(OCCCSc2nc3ccc(C)cc3[nH]2)c1 | 0.2 | -8 | 101 | 0.1 | 86* | 78*
COc1cccc(NC(=O)[C@@H]2CCCN2C(=O)C2CCN(S(=O)(=O)c3ccc(C)cc3)CC2)c1 | 0.8 | -1 | 2 | 0.9 | 8 | 25
Cn1c(=O)c2c(nc(OCc3ccccc3)n2C)n(C)c1=O | 1 | 0 | -10 | 1 | -3 | -2
Cc1ccnc(N2CCC(C(=O)NCc3ccc4c(c3)OCO4)CC2)n1 | 0.3 | 22 | -7 | 0.6 | 45 | 66*
COc1ccc(C2C(C(=O)Nc3ccc4c(c3)OCCO4)c3ccccc3C(=O)N2C)cc1 (stereo unspecified) | 0.8 | -8 | 21 | 0.7 | 29 | 23
Clc1ccc(OCCn2c(-c3ccco3)nc3ccccc32)cc1 | 0.4 | -3 | -1 | 0.4 | 59* | 56*
CCc1cc2c3c(c1)C1(C(=O)N3C(C)(C)CC2C)C(C#N)=C(N)N2C(=C1C#N)Nc1ccccc12 (stereo unspecified) | . | -4 | 1 | . | . | .
O=C(/C=C/c1ccccc1)N/C(=C/c1ccccc1)C(=O)N1CCCCC1 | 0.9 | -5 | 21 | 1.1 | -12 | 14
Cc1ccc(NC(=O)CSc2nnc(C(F)(F)F)n2C)cc1[N+](=O)[O-] | . | 0 | -3 | . | . | .
NNC(=O)CNC(=O)c1cccc(Br)c1 | 0.9 | 8 | -3 | 0.7 | 35 | 6
Cc1ccc(N2C(=O)C(Cl)=C(NCc3ccccc3)C2=O)c(C)c1 | 0.5 | 6 | -4 | 0.5 | 51* | 53*
Cn1c(C(=O)N(Cc2ccccc2)Cc2cccs2)cc2sccc21 | 0.3 | -2 | 11 | 0.5 | 47 | 73*
CCOC(=O)N1CCN(S(=O)(=O)c2ccc(C)cc2)C1c1ccccc1 (stereo unspecified) | 0.3 | 0 | 9 | 0.1 | 91* | 70*
COc1ccc(N2CCN(C(c3cccs3)c3nnnn3C3CCCC3)CC2)cc1 (stereo unspecified) | 0.4 | 7 | -8 | 0.7 | 29 | 64*
CCCCn1nnnc1SCC(=O)c1ccc(C)c(C)c1 | 0.6 | -9 | 3 | 0.1 | 90* | 41
